Laboratory results as given in PubChem BioAssay (NCATS).
For some of these results: Entries with a potency or affinity are not part of this list. Activity calls are given as the source filed them. For most assays here, the call rests on the fitted dose curve.

What was measured:
[1] = Ebola virus entry assay, blue channel fluorescence
[2] = Ebola virus entry assay, green fluorescence channel
[3] = Ebola virus entry assay, ratio channel readout
[4] = Ebola virus entry assay, blue channel fluorescence; remark: listed apart in the source
[5] = Ebola virus entry assay, green channel fluorescence

Measured: outcome

Nc1nc(Cl)nc2c1ncn2[C@H]1C[C@H](O)[C@@H](CO)O1
inactive: [1] | [2] | [3] | [4]

CN[C@@H]1CCc2[nH]c3ccc(C(N)=O)cc3c2C1
inactive: [1] | [2] | [3] | [4]

N#Cc1ccc(C(c2ccc(C#N)cc2)n2cncn2)cc1
inactive: [1] | [2] | [3] | [4]

CC(C)(O/N=C(\C(=O)N[C@@H]1C(=O)N2C(C(=O)[O-])=C(C[n+]3ccccc3)CS[C@H]12)c1csc(N)n1)C(=O)O
inactive: [1] | [2] | [3] | [4]

Nc1nc(=O)n([C@@H]2CS[C@H](CO)O2)cc1F
inactive: [1] | [2] | [3] | [4]

C=CC(N)CCC(=O)O (centres undefined)
inactive: [1] | [2] | [3] | [4]

CNNCc1ccc(C(=O)NC(C)C)cc1
inactive: [1] | [2] | [3] | [5] | [4]

CNC(C)[C@@H]1CC[C@@H](N)[C@@H](O[C@H]2[C@H](O)[C@@H](O[C@H]3OC[C@](C)(O)[C@H](NC)[C@H]3O)[C@H](N)C[C@@H]2N)O1 (some centres undefined)
inactive: [1] | [2] | [3] | [4]

COc1ccnc(CS(=O)c2nc3cc(OC(F)F)ccc3[nH]2)c1OC (centres undefined)
inactive: [1] | [2] | [3] | [4]

CO/N=C(\C(=O)N[C@@H]1C(=O)N2C(C(=O)O)=C(C[N+]3(C)CCCC3)CS[C@H]12)c1csc(N)n1
inactive: [1] | [2] | [3] | [4]

CC(=O)NCCCS(=O)(=O)O
inactive: [1] | [2] | [3] | [4]

CO/N=C(/C(=O)N[C@@H]1C(=O)N2C(C(=O)O)=C(COC(N)=O)CS[C@H]12)c1ccco1
inactive: [1] | [2] | [3] | [4]
